{
  "source": "PubChem BioAssay AID488841",
  "about": "(Sanford-Burnham Center for Chemical Genomics, 2010)",
  "note": "Among all 1,400 compounds or so, about 380 (27%) were called active.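 The calls were made as follows: active = mean inhibition above 50% across duplicate retests at 10 µM; inactive = the rest.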 The list shows a part of the results.",
  "data": [
    {"experiment": "yeast NALP1 reporter signal suppression – S. cerevisiae, luminescence, single concentration, NALP1 inhibitor project, confirmation (AID 488841);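 also: plate controls were DMSO in galactose medium for no effect and cells in plain SD medium for full effect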", "conditions": "S. cerevisiae NALP1/ASC/Caspase-1 reporter, beta-gal luminescence; at 10 µM; active compounds read high", "values": [
      {"smiles": "COC(=O)c1ccccc1NC(=O)C1CCCN(S(=O)(=O)c2ccc(OC)cc2)C1", "note": "(configuration not stated)", "inhibition": "66.3% (active)"},
      {"smiles": "Cn1c(N)c(C(=O)COC(=O)C2(c3ccc(Cl)cc3)CCCC2)c(=O)n(C)c1=O", "inhibition": "28.2% (inactive)"},
      {"smiles": "CCn1c(SCC(=O)Nc2oc(-c3ccccc3)c(-c3ccccc3)c2C#N)nnc1-c1cc(OC)cc(OC)c1", "inhibition": "22.6% (inactive)"},
      {"smiles": "CC1CCN(CCOc2ccc(Cl)c(Cl)c2)CC1", "inhibition": "43.7% (inactive)"},
      {"smiles": "O=C(Cn1c(=O)oc2ccccc21)Nc1ccc(Cl)cc1", "inhibition": "33% (inactive)"},
      {"smiles": "CN(C)CCNC(=O)COc1ccc(Cl)cc1Cl", "inhibition": "25.2% (inactive)"},
      {"smiles": "CC1(C)CC(=O)c2c(-c3cccs3)n[nH]c2C1", "inhibition": "38.8% (inactive)"},
      {"smiles": "COC(=O)c1ccc(C(=O)OC)c(NC(=O)CN2CCN(c3ccccc3OC)CC2)c1", "inhibition": "38.4% (inactive)"},
      {"smiles": "Cc1ccc2nc(N(CCCN(C)C)C(=O)CCc3ccccc3)sc2c1", "inhibition": "46.8% (inactive)"},
      {"smiles": "CCOC(=O)c1cc(-c2ccccc2)n(CCC(=O)N2CCN(c3ccccn3)CC2)c1C", "inhibition": "39.2% (inactive)"},
      {"smiles": "O=C(CSc1nc(-c2ccccc2)cs1)Nc1cccc([N+](=O)[O-])c1", "inhibition": "47.1% (inactive)"},
      {"smiles": "O=C(COC(=O)Cc1c(F)cccc1Cl)NCCC1=CCCCC1", "inhibition": "37.5% (inactive)"},
      {"smiles": "COc1ccc(CN2CC(C(=O)NCCN3CCN(c4ccccc4F)CC3)CC2=O)cc1", "note": "(configuration not stated)", "inhibition": "32% (inactive)"},
      {"smiles": "Cn1c(=O)c2c(nc(Sc3ncccn3)n2Cc2ccccc2Cl)n(C)c1=O", "inhibition": "29.4% (inactive)"},
      {"smiles": "CCc1oc2ccccc2c1C(=O)CCN1CCCCC1", "inhibition": "37.6% (inactive)"},
      {"smiles": "Cc1nc2cc(C(=O)NCc3ccc4c(c3)OCO4)ccc2n1-c1ccc(Br)cc1", "inhibition": "43.1% (inactive)"},
      {"smiles": "Cc1cc(/C=C2/SC(=S)N(c3ccc([N+](=O)[O-])cc3)C2=O)c(C)n1-c1cccnc1", "inhibition": "34.9% (inactive)"},
      {"smiles": "COc1ccc(S(=O)(=O)N(CC(=O)N2CCOCC2)Cc2ccccc2)cc1C", "inhibition": "22.4% (inactive)"},
      {"smiles": "CCOC(=O)c1ccc(N2C(=O)C=CC2=O)cc1", "inhibition": "89% (active)"},
      {"smiles": "CSc1ccc(/C=C/C(=O)c2ccc(O)cc2)cc1", "inhibition": "61.5% (active)"},
      {"smiles": "CCOC(=O)C1C(=O)Oc2ccc3ccccc3c2C1C1CCOC1=O", "note": "(configuration not stated)", "inhibition": "19.4% (inactive)"},
      {"smiles": "CSc1nc(C)cc(OCCO)n1", "inhibition": "27.2% (inactive)"},
      {"smiles": "Oc1c(Br)cc(Br)cc1C=Nc1ccc2c(c1)OCO2", "inhibition": "48.6% (inactive)"},
      {"smiles": "O=C(NCCN1C(=O)S/C(=C\\c2cccnc2)C1=O)c1cccc(OC(F)F)c1", "inhibition": "39.6% (inactive)"},
      {"smiles": "CCOC(=O)c1cc(-c2ccc(OC)cc2)nc2c1c(C)nn2CCC#N", "inhibition": "49.9% (inactive)"},
      {"smiles": "Cc1ccc(C)c(NC(=O)CSc2nnc(-c3ccccc3)o2)c1", "inhibition": "32.8% (inactive)"},
      {"smiles": "CCCc1cc(C(=O)O)c2ccccc2n1", "inhibition": "27.6% (inactive)"},
      {"smiles": "CNC(=O)c1nnsc1S(=O)(=O)c1ccc(Cl)cc1", "inhibition": "86.2% (active)"},
      {"smiles": "CCCc1ccc(-c2c(C)sc(N)c2C#N)cc1", "inhibition": "39% (inactive)"},
      {"smiles": "O=C1c2ccsc2SCCN1Cc1c(Cl)cccc1Cl", "inhibition": "53.7% (active)"},
      {"smiles": "COc1cc(CNC2CCCCCCC2)cc(Br)c1OCC#N", "inhibition": "38.8% (inactive)"},
      {"smiles": "COC(=O)/C(=N/Nc1ccc(C)cc1)N1CCCc2ccccc21", "inhibition": "32% (inactive)"},
      {"smiles": "Cc1ccc2c(Cl)c(C)c(N3CCCCC3)nc2n1", "inhibition": "55.4% (active)"},
      {"smiles": "CCc1ccc(OCC(=O)Nc2ccc(CN3CCCCC3)cc2)cc1", "inhibition": "48.2% (inactive)"},
      {"smiles": "CNC(=S)N/N=C/c1cc(Br)cc(Br)c1O", "inhibition": "75.7% (active)"},
      {"smiles": "C=CCc1cccc(/C=N/c2nc3ccccc3n2CC)c1O", "inhibition": "15.8% (inactive)"},
      {"smiles": "O=[N+]([O-])/C=C/c1ccc2c(ccn2Cc2ccccc2)c1", "inhibition": "99.9% (active)"},
      {"smiles": "C=C(C)C(=O)Nc1cccc(C(C)=O)c1", "inhibition": "10.3% (inactive)"},
      {"smiles": "CC(C)(C)n1nc(-c2ccc(F)cc2)c2c(N)ncnc21", "inhibition": "91.7% (active)"},
      {"smiles": "Cc1cc(C)c(NC(=O)/C(=C/c2ccccc2)c2ccccc2)c(C)c1", "inhibition": "31.8% (inactive)"},
      {"smiles": "C=CCNCCOCCSc1ccc(Cl)cc1", "inhibition": "45.3% (inactive)"},
      {"smiles": "COc1cc(NC(C)CCCN)c2ncccc2c1Oc1ccccc1", "note": "(configuration not stated)", "inhibition": "25.8% (inactive)"},
      {"smiles": "C=CCn1c(CNC(=O)c2cccs2)nnc1SCC(=O)Nc1ccc(C(=O)O)cc1", "inhibition": "24.2% (inactive)"},
      {"smiles": "O=C(N/N=C/c1cccc(F)c1)c1c(O)c2ccccc2[nH]c1=O", "inhibition": "31.5% (inactive)"},
      {"smiles": "O=C1CSC(=S)N1c1ccc(O)cc1", "inhibition": "95.2% (active)"},
      {"smiles": "CNC(=O)C(NC(=O)c1ccccc1)=C(C)C", "inhibition": "30.4% (inactive)"},
      {"smiles": "CCc1cc(OCCCCNCc2ccccc2)ccc1Cl", "inhibition": "43.2% (inactive)"},
      {"smiles": "COc1ccc2cnn(-c3ccc(C)cc3)c(=O)c2c1OC", "inhibition": "36.9% (inactive)"},
      {"smiles": "CS(=O)(=O)c1nc(-c2ccco2)cc(C(F)(F)F)n1", "inhibition": "81.3% (active)"},
      {"smiles": "CCCN(CCC)C(=O)Cn1c(=O)n(CCCCC(=O)NCc2ccco2)c(=O)c2ccccc21", "inhibition": "29.8% (inactive)"},
      {"smiles": "COc1ccc(CCNC(=O)CN2CCC(C)CC2)cc1OC", "inhibition": "22.5% (inactive)"},
      {"smiles": "CCc1cccc2c(C(=O)COC(=O)c3ccc([N+](=O)[O-])s3)c[nH]c12", "inhibition": "91.5% (active)"}
    ]}
  ]
}
